An excerpt weighted towards active compounds, which were near 0.95% of everything screened.
Giardia FBPA inh-1 – blocks Giardia fructose-bisphosphate aldolase activity; actives 0.71% (n = 290,000); Potency, µM (titrated, usually from 59.6 µM), actives largely listed as inhibitors; purified Giardia FBPA; A8B2U2; further: nearly all actives have a fitted effect of over 55% in size
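40 nM FBPA preincubated 10 min at RT with compound (up to 57.5 uM final), then substrate plus GAPDH/TPI/NAD/arsenate coupling and diaphorase/resazurin added. Fluorescence read after 20 min at RT, 525/598 nm.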
LmPK inh – blocks Leishmania mexicana pyruvate kinase activity. Potency, µM (series often up to 57.5 µM), actives largely listed as inhibitors. actives 0.37% (n = 290,000). purified LmPK, Kinase-Glo ATP luminescence, 1 h. Q27686. AID 1721
Target sequence (Q27686 whole entry, looked up): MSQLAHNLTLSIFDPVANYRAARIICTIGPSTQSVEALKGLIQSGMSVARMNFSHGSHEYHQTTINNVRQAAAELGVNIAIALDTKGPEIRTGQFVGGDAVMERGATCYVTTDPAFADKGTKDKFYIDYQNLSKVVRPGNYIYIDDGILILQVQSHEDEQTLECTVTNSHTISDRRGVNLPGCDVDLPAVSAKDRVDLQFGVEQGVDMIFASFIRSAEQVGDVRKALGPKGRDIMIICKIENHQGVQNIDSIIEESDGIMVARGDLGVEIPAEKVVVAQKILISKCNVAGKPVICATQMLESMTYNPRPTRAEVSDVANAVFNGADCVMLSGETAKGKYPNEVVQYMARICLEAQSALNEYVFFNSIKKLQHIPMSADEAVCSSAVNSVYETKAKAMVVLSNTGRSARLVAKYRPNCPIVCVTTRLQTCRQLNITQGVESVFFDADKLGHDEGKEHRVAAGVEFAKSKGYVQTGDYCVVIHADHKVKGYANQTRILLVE
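ATP generated from ADP (0.1 mM) and PEP (0.5 mM) by 0.1 nM LmPK over 1 h at room temperature (pH 7.2 imidazole buffer) was detected by coupled luciferase luminescence. Values were normalized to uninhibited and no-enzyme wells.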
RE007 growth inh – less growth of the S. pombe RE007 Vpr strain | S. pombe RE007 Vpr strain, BacTiter-Glo ATP luminescence, 24 h | Potency, µM (top dose mostly 92.2 µM), hits mostly inhibitors | actives 0.21% (n = 360,000); active means well fitted falling curve with a large enough effect; inconclusive means small, poorly fitted or top-dose-only effect; inactive means no such curve, though single readings can be large or run the other way; further: nearly all actives have a fitted effect of over 50% in size
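Fission yeast strain RE007, carrying one chromosomally integrated HIV-1 vpr copy, was seeded at OD 0.01 in PMG+AL medium with 23 nL pinned compound. After 24 h at 30 °C and 99% humidity, viability was read by BacTiter-Glo luminescence.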
TbPYK inhibitor – T. brucei pyruvate kinase inhibition. Q57TT1. TbPYK enzyme, Kinase-Glo Plus ATP luminescence, 45 min. Potency, µM (top dose mostly 76.8 µM), actives largely listed as inhibitors. actives 0.12% (n = 410,000). AID 624173; further: nearly all actives have a fitted effect of over 50% in size
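In this concentration-response screen, enzyme-free wells defined baseline while DMSO plates tracked drift. Each reaction combined TbPYK, substrate, compound and 130 uM ADP for 45 min at room temperature. Kinase-Glo Plus luminescence gave the signal.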
Giardia growth – Giardia lamblia growth inhibition | shares compounds with Giardia FBPA inh-1 | actives 5% (n = 1,500) | Giardia lamblia trophozoite growth inhibition | AID 2785 | Potency, µM (doses to about 57.5 µM), hits mostly inhibitors;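 further: trophozoites exposed to compound for 48 h at 37 °C; nearly all actives have a fitted effect of over 70% in size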
Mammal cell tox – counter-screen for Giardia aldolase inhibitors: mammalian cell toxicity; shares compounds with Giardia FBPA inh-1; mammalian cell viability counter-screen, qHTS; Potency, µM (doses to about 57.5 µM), usual class: inhibitors; actives 4% (n = 1,500); AID 2786;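 further: Chinese hamster ovary cells used as mammalian cytotoxicity surrogate; viability measured as cellular ATP by luminescence; compound exposure lasted 48 h before reading; nearly all actives have a fitted effect of over 60% in size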
Giardia FBPA inh-2 – confirmation of Giardia fructose-bisphosphate aldolase inhibitors | shares compounds with Giardia FBPA inh-1 | purified Giardia aldolase enzyme activity, qHTS | Potency, µM (titrated, usually from 57.5 µM), hits mostly inhibitors | actives 5% (n = 1,500) | AID 2787; further: nearly all actives have a fitted effect of over 45% in size
Rabbit aldolase – blocks rabbit muscle aldolase in Giardia aldolase selectivity test | shares compounds with Giardia FBPA inh-1 | Rabbit muscle FBPA enzyme inhibition, selectivity counter-screen | AID 2794 | actives 4% (n = 1,500) | Potency, µM (highest dose often 57.5 µM), hits mostly inhibitors; further: nearly all actives have a fitted effect of over 60% in size
GAPDH counter – counter-screen for Giardia aldolase inhibitors: GAPDH coupling enzyme | shares compounds with Giardia FBPA inh-1 | GAPDH coupling enzyme counterscreen, biochemical, qHTS | Potency, µM (series often up to 57.5 µM), most hits filed as inhibitors | actives 6% (n = 1,500) | AID 2795; further: nearly all actives have a fitted effect of over 55% in size
Hits are given with their value; ! = a repeat was not active; [ ] = remark or other dose. Unless noted, the call rests on the fitted dose curve; in most records, active means well fitted curve in the direction sought with a large enough effect; inconclusive means small, poorly fitted or top-dose-only effect, or another doubt; inactive means no such curve, though single readings can be large; an effect the other way counts as inactive or inconclusive.

`COc1cc(N=c2ssnc2Cl)cc(OC)c1OC` gave Giardia FBPA inh-1 19.9µM, LmPK inh inactive, RE007 growth inh inactive, TbPYK inhibitor inconclusive, Giardia growth inactive[10.4 µM], Mammal cell tox inactive, Giardia FBPA inh-2 inactive, Rabbit aldolase 31.6µM and GAPDH counter inactive.
For Cc1ccc(OCC(=O)Nc2cccnc2Cl)cc1C the results were Giardia FBPA inh-1 inactive, LmPK inh inactive, RE007 growth inh inactive and TbPYK inhibitor inactive.
Screening CC1(C(=O)NS(=O)(=O)C2CC2)CCCN(C(=O)c2ccccc2C(F)(F)F)C1 (stereo unspecified) returned RE007 growth inh inactive and TbPYK inhibitor inactive.
Cc1ccccc1N=Cc1cccc(O)c1O was read as Giardia FBPA inh-1 5.61µM, LmPK inh inactive, TbPYK inhibitor inactive, Giardia growth 20µM, Mammal cell tox inactive, Giardia FBPA inh-2 11.2µM, Rabbit aldolase 31.6µM and GAPDH counter 31.6µM.
Screening Cc1nnc(SCC2=C(C(=O)O)N3C(=O)C(NC(=O)Cc4ccccc4)C3SC2)s1 (stereo unspecified) returned RE007 growth inh inactive and TbPYK inhibitor inactive.
Screening CC(=O)/C(=N\Nc1ccc(C)cc1)Sc1nncn1C returned Giardia FBPA inh-1 3.54µM, LmPK inh inactive, RE007 growth inh inactive, TbPYK inhibitor inconclusive, Giardia growth inactive, Mammal cell tox inactive, Giardia FBPA inh-2 inactive, Rabbit aldolase inactive and GAPDH counter inactive.
CCCC(C)c1nnc(NC(=O)c2cc(C(=O)OC)cc([N+](=O)[O-])c2)s1 (stereo unspecified) was read as Giardia FBPA inh-1 17.7µM, LmPK inh inactive, RE007 growth inh inactive, TbPYK inhibitor inconclusive, Giardia growth inconclusive, Mammal cell tox inactive, Giardia FBPA inh-2 inactive, Rabbit aldolase inactive and GAPDH counter inactive.
Screening COc1ccc(CN2CCN(S(=O)(=O)c3ccc(NC(C)=O)cc3)CC2)cc1OC returned Giardia FBPA inh-1 inactive, LmPK inh inactive, RE007 growth inh inactive and TbPYK inhibitor inactive.
O[N+]1=CC=CCC1=S.On1ccccc1=S.[Zn] was read as Giardia FBPA inh-1 0.5µM, Giardia growth 10µM, Mammal cell tox 2.82µM, Giardia FBPA inh-2 inconclusive, Rabbit aldolase inconclusive and GAPDH counter inconclusive.
Screening N#Cc1ccc(N=c2ssnc2Cl)cc1 returned Giardia FBPA inh-1 15.8µM, LmPK inh inactive, RE007 growth inh 35.5µM!, TbPYK inhibitor 14.1µM, Giardia growth inactive, Mammal cell tox inactive, Giardia FBPA inh-2 inactive, Rabbit aldolase 39.8µM and GAPDH counter inactive.
For C=C1CCC[C@]2(C)C[C@H]3OC(=O)C(CNCCN(C)C)[C@H]3CC12 (stereo partly specified) the results were Giardia FBPA inh-1 inactive, LmPK inh inactive, RE007 growth inh inactive and TbPYK inhibitor inactive.
Screening Cc1ccc(N=Cc2cccc(O)c2O)c(C)c1 returned Giardia FBPA inh-1 inconclusive and LmPK inh inactive.
`CN(CCOc1ccccc1)CC(=O)Nc1ccc(S(=O)(=O)N2CCCC2)cc1` gave Giardia FBPA inh-1 15.8µM, LmPK inh inactive, RE007 growth inh inactive, TbPYK inhibitor inactive, Giardia growth inconclusive, Mammal cell tox inactive, Giardia FBPA inh-2 inactive, Rabbit aldolase inactive and GAPDH counter inactive.
C=C1CCC[C@]2(C)C[C@H]3OC(=O)C(CNCCN(CC)CC)[C@H]3CC12 (stereo partly specified) was read as Giardia FBPA inh-1 15.8µM, LmPK inh inactive, RE007 growth inh inactive, TbPYK inhibitor inactive, Giardia growth inconclusive, Mammal cell tox inactive, Giardia FBPA inh-2 inactive, Rabbit aldolase inactive and GAPDH counter inactive.
For C[C@H]1CN([C@@H](C)CO)C(=O)CCCn2nncc2CO[C@H]1CN(C)C(=O)Nc1cccc(Oc2ccccn2)c1 the results were RE007 growth inh inactive and TbPYK inhibitor inactive.
Screening Cc1ccc(Cl)cc1NC(=O)CCC(=O)NCc1ccco1 returned Giardia FBPA inh-1 inactive, LmPK inh inactive, RE007 growth inh inactive and TbPYK inhibitor inactive.
Screening Cc1nnc(SCC2=C(C(=O)O)N3C(=O)C(NC(=O)C(C)n4nc(C(F)(F)F)cc4C)C3SC2)s1 (stereo unspecified) returned Giardia FBPA inh-1 6.29µM, LmPK inh inactive, RE007 growth inh inactive, TbPYK inhibitor inactive, Giardia growth inactive, Mammal cell tox inactive, Giardia FBPA inh-2 inactive, Rabbit aldolase inactive and GAPDH counter inactive.
For N#Cc1c(NC(=O)CCC(=O)O)sc2c1CCCCC2 the results were Giardia FBPA inh-1 15.8µM, LmPK inh inactive, RE007 growth inh inactive, TbPYK inhibitor 35.5µM, Giardia growth inactive, Mammal cell tox inactive, Giardia FBPA inh-2 inactive, Rabbit aldolase inactive and GAPDH counter inactive.
Screening Cn1c(-c2cccc([N+](=O)[O-])c2)cnc1NCc1cccc(F)c1 returned Giardia FBPA inh-1 28.2µM, LmPK inh inactive, RE007 growth inh inactive, TbPYK inhibitor inactive, Giardia growth inactive[10.4 µM], Mammal cell tox inactive, Giardia FBPA inh-2 inactive, Rabbit aldolase inactive and GAPDH counter inactive.
N#Cc1c(NC(=O)CCC(=O)O)sc2c1CCCC2 was read as Giardia FBPA inh-1 inactive, LmPK inh inactive, RE007 growth inh inactive and TbPYK inhibitor inactive.
Cc1ccccc1-n1c(-c2ccc(=O)[nH]n2)n[nH]c1=S was read as Giardia FBPA inh-1 6.29µM, LmPK inh inconclusive, RE007 growth inh inactive, TbPYK inhibitor inconclusive, Giardia growth inactive, Mammal cell tox inactive, Giardia FBPA inh-2 inactive, Rabbit aldolase inactive and GAPDH counter inactive.
`Cc1c(Cl)cnn1CC(=O)NC1C(=O)N2C(C(=O)O)=C(CSc3nnnn3C)CSC12` (stereo unspecified) gave Giardia FBPA inh-1 inconclusive, LmPK inh inactive, RE007 growth inh inactive and TbPYK inhibitor inactive.
For CCOc1ccc(CN2CCN(S(=O)(=O)c3ccc(NC(C)=O)cc3)CC2)cc1 the results were Giardia FBPA inh-1 15.8µM, LmPK inh inactive, RE007 growth inh inactive, TbPYK inhibitor inactive, Giardia growth inconclusive, Mammal cell tox inactive, Giardia FBPA inh-2 inactive, Rabbit aldolase inactive and GAPDH counter inactive.
`CC(C(=O)NC1C(=O)N2C(C(=O)O)=C(CSc3nnnn3C)CSC12)n1cc(Cl)cn1` (stereo unspecified) gave Giardia FBPA inh-1 17.7µM, LmPK inh inactive, RE007 growth inh inactive, TbPYK inhibitor inactive, Giardia growth inactive[10.4 µM], Mammal cell tox inactive, Giardia FBPA inh-2 inactive, Rabbit aldolase inactive and GAPDH counter inactive.

High-throughput results (PubChem BioAssay)
